Only some compounds are listed: those with a hit (about 2.3% of all), similar ones and a draw of the others.
C diff growth: C. difficile growth inhibition. Clostridium difficile clinical isolate growth, OD600, 24 h; active compounds read low. growth activity, negative = inhibition, % at 16 µg/mL (by protocol). 0.25% of 86,000 active. AID 1259249;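 active means mean growth activity at or below -80% and every replicate also at or below -80%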
Pf Dd2 inh: blocks growth of Plasmodium falciparum Dd2 parasites | P. falciparum Dd2 growth, SYBR Green, 72 h; active compounds read low | activity change, % at 10 µM | 2.3% of 94,000 active; in the data active means activity change below about -80%
A number is an active result; 0 = inactive; - = not tested or not shown.

SMILES	C diff growth	Pf Dd2 inh
CCC(=O)N1[C@H](CO)[C@H](c2ccc(C3=CCCCC3)cc2)[C@@H]1CNC1CCCC1	0	0
CN1C(=O)c2cc(NC(=O)NC3CCCC3)ccc2OC[C@@H]2O[C@H](CC(=O)O)CC[C@@H]21	0	0
COc1ccc(NC(=O)N[C@H]2C=C[C@@H](CC(=O)NCc3ccccn3)O[C@H]2CO)cc1	0	0
O=C(Nc1ccc(Cl)c(Cl)c1)N[C@@H]1CC[C@@H](CCn2cc(C3CCCCC3)nn2)O[C@@H]1CO	-	-87
COCc1cn(CC[C@H]2CC[C@@H](NC(=O)Nc3ccc(C(F)(F)F)cc3)[C@@H](CO)O2)nn1	0	0
C[C@H]1CN([C@@H](C)CO)S(=O)(=O)c2ccc(-c3ccncc3)cc2O[C@@H]1CN(C)Cc1ccc(Oc2ccccc2)cc1	0	0
CN(C)Cc1cn(CC[C@H]2CC[C@H](NS(=O)(=O)c3ccc(-c4ccccc4)cc3)[C@H](CO)O2)nn1	-	0
OC[C@@H]1[C@@H](c2ccccc2)C2(CN(CC3CC3)C2)N1Cc1ccc(F)cc1	0	-88
C[C@@H]1CCCCO[C@@H](CN(C)Cc2ccc(Cl)c(Cl)c2)[C@H](C)CN([C@H](C)CO)C(=O)c2cc(NC(=O)c3ccccc3)ccc2O1	0	-81
C[C@@H]1CCCCO[C@@H](CN(C)C(=O)Nc2cccc3ccccc23)[C@H](C)CN([C@H](C)CO)C(=O)c2cc(NC(=O)Nc3ccc4c(c3)OCO4)ccc2O1	0	-90
C[C@@H]1CCCCO[C@@H](CN(C)Cc2ccc(C(F)(F)F)cc2)[C@H](C)CN([C@H](C)CO)C(=O)c2cc(NC(=O)C3CCCCC3)ccc2O1	0	0
CN(C)CC(=O)N1[C@@H]2Cn3c(ccc(-c4ccccc4)c3=O)[C@H]1[C@@H](C(=O)N1CCN(C)CC1)[C@@H]2CO	0	-
CO[C@@H]1CN(C)C(=O)c2cc(NC(=O)c3ccc(F)cc3)ccc2OC[C@H](C)N(C(=O)c2ccc(F)cc2)C[C@H]1C	-	0
COc1ccc(S(=O)(=O)N2CCC3(CC2)CN(C(=O)CN(C)C)[C@@H](CO)c2c3c3ccc(OC)cc3n2C)cc1	0	-88
CO[C@@H]1CN(C)C(=O)c2cc(NC(=O)Nc3ccc(C(F)(F)F)cc3)ccc2OC[C@@H](C)NC[C@@H]1C	-	-81
COc1ccc(C#Cc2ccc([C@H]3[C@@H](CO)N4CCCCN(Cc5ccncc5)C[C@@H]34)cc2)cc1	0	0
Cc1ccc(S(=O)(=O)Nc2ccc3c(c2)C(=O)N([C@H](C)CO)C[C@@H](C)[C@H](CN(C)S(=O)(=O)c2ccc(Cl)cc2)OCCCC[C@@H](C)O3)cc1	0	-81
C[C@H]1CN([C@@H](C)CO)C(=O)c2cc(NC(=O)Cc3cn(C)c4ccccc34)ccc2O[C@H]1CN(C)CC1CC1	0	0
COc1cccc(NC(=O)N[C@H]2C=C[C@@H](CC(=O)NCc3ccccn3)O[C@@H]2CO)c1	0	0
C[C@@H]1CCCCO[C@H](CN(C)S(=O)(=O)c2ccc(Cl)cc2)[C@@H](C)CN([C@@H](C)CO)C(=O)c2cc(NS(=O)(=O)c3cccs3)ccc2O1	0	-
CCC(=O)Nc1ccc2c(c1)C(=O)N(C)C[C@H](OC)[C@@H](C)CN(CC1CCCCC1)[C@H](C)CO2	-	0
CNC[C@@H]1OCCCC[C@@H](C)Oc2ccc(NC(=O)CCCN(C)C)cc2C(=O)N([C@H](C)CO)C[C@H]1C	0	0
C[C@H](CO)N1C[C@H](C)[C@H](CN(C)Cc2ccc(C(=O)Nc3ccccc3N)cc2)Oc2c(NC(=O)c3ccc(-c4nccs4)cc3)cccc2C1=O	0	-90
O=C(C[C@@H]1CC[C@H]2[C@@H](COC[C@@H](O)CN2CCC(F)(F)F)O1)NCc1ccc(Oc2ccccc2)cc1	0	-
Cc1ccccc1S(=O)(=O)NCC[C@@H]1CC[C@H](NC(=O)Nc2cccc(Cl)c2)[C@H](CO)O1	-	0
SMILES	C diff growth	Pf Dd2 inh
COCC(=O)N1CC[C@@H]2[C@H](CO)Nc3ccc(C#Cc4ccc(OC)cc4)cc3[C@@H]21	0	0
C[C@H](CO)N1C[C@H](C)[C@@H](CN(C)C(=O)Nc2ccc(C(F)(F)F)cc2)Oc2ccc(NC(=O)Nc3cccc4ccccc34)cc2C1=O	0	0
OC[C@@H]1[C@H](c2ccc(C3=CCCC3)cc2)[C@@H](CNC2CCCC2)N1CC1CC1	0	-91
C[C@@H]1CCCCO[C@@H](CN(C)S(=O)(=O)c2cn(C)cn2)[C@@H](C)CN([C@H](C)CO)C(=O)c2cc(NC(=O)NC3CCCCC3)ccc2O1	0	0
C[C@H](CO)N1C[C@H](C)[C@H](CN(C)S(=O)(=O)c2cn(C)cn2)Oc2ncc(Br)cc2C1=O	0	0
C[C@@H]1CCCCO[C@H](CN(C)C(=O)Nc2cccc3ccccc23)[C@H](C)CN([C@@H](C)CO)C(=O)c2cc(NC(=O)Nc3ccc4c(c3)OCO4)ccc2O1	0	-83
COc1ccc(S(=O)(=O)N2CC[C@@H]3[C@@H](CO)Nc4ccc(-c5ccc(C#N)cc5)cc4[C@@H]32)cc1	0	-81

Screening results from PubChem BioAssay.
